Source: PubChem BioAssay
A selection: hits, their analogues and other compounds. The true share with any hit is near 0.52%.
Lamin A splicing = LMNA splicing modulation | Potency, µM (series often up to 46.1 µM), inactives show at the highest dose ratio change, negative = inhibition, most hits filed as inhibitors | HeLa LMNA splicing GFP/RFP minigene ratio, 48 h | 200,000 tested, 0.01% active | AID 1487; active = well fitted inhibition curve with a large enough effect in the signal ratio, with a control signal flat, not every such curve was filed as active; inconclusive = small, poorly fitted or top-dose-only effect, or effect the other way, or a change in a side signal; the % refers to the signal ratio
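S3 HeLa stable clones carrying a lamin A-EGFP splicing minigene plus DsRed2 were seeded at 600 cells/well in Opti-MEM with 2% FBS, pin-dosed and incubated 48 h at 37°C. Acumen cytometry (488 nm) gave the GFP/RFP total-intensity ratio.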
KinaseGlo FLuc = Kinase-Glo luciferase inhibition (counter-screen) | Kinase-Glo luciferase, ATP luminescence, 8 min | 200,000 tested, 0.28% active | Potency, µM (highest dose often 38.3 µM), for the others: top-dose activity change, negative = inhibition, hits mostly inhibitors | Q27757 | AID 1379; note: nearly all actives have a fitted effect of over 60% in size
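Recombinant Kinase-Glo luciferase, 10 uM ATP (linear range), luciferin; imidazole pH 7.2 / KCl / MgCl2 / Tween / BSA buffer; 8 min RT; luminescence.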
GAA inhib = inhibitors of human lysosomal alpha-glucosidase. purified human GAA, 4-MU-alpha-glucoside fluorescence. Potency, µM (series often up to 76.9 µM), for the others: top-dose activity change, negative = inhibition, usual class: inhibitors. 200,000 tested, 0.005% active. AID 1466;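 note: plate controls were uninhibited enzyme wells for no effect and no-enzyme background for full effect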
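Endpoint fluorogenic read: 20 min room-temperature reaction of 4 nM human alpha-glucosidase with 400 uM 4-methylumbelliferyl-alpha-D-pyranoside, pH 5.0, quenched with 1M NaOH/1M glycine pH 10. AC50 from Hill modeling.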
GAA spleen mod = inhibitors or activators of human alpha-glucosidase in spleen homogenate; human spleen homogenate, 4-MU-alpha-glucoside fluorescence; 240,000 tested, 0.006% active; Potency, µM (series often up to 79.9 µM), for the others: at the top dose activity change, negative = inhibition, most hits filed as inhibitors; AID 2112;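 note: 0% = enzyme with vehicle and -100% = no enzyme basal signal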
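Compounds were titrated against alpha-glucosidase in spleen homogenate at pH 5.0, with 1 mM 4-methylumbelliferyl substrate for 40 min at 37 C. Reactions were quenched with pH 10 NaOH/glycine and fluorescence measured.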
N370S GC = N370S glucocerebrosidase modulation, Gaucher chaperone candidate. P04062. AID 2101. 330,000 tested, 0.092% active. Potency, µM (doses to about 59.4 µM), inactives show at the highest dose activity change, negative = inhibition, actives largely listed as inhibitors. N370S GC spleen homogenate, 4MU-glucoside fluorescence;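 note: 0% = full enzyme activity and -100% = no enzyme basal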
GAA glycogen mod = inhibitors or activators of human alpha-glucosidase glycogen cleavage | P10253 | recombinant GAA, glycogen substrate, Amplex Red glucose oxidase fluorescence | Potency, µM (highest dose often 76.4 µM), for the others: at the top dose activity change, negative = inhibition, most hits filed as inhibitors | 300,000 tested, 0.38% active | AID 2100;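 note: 0% = full enzyme reaction and -100% = no-enzyme basal signal; the screen sought inhibitors and activators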
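Recombinant enzyme (4 nM final) with compounds titrated up to 77 uM and bovine liver glycogen (30 ug) in citrate pH 5.0, 0.01% Tween-20, 37 C 40 min. Released glucose detected by Amplex Red/glucose oxidase (Ex 573/Em 610); AC50 from Hill fits.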
The depositor's hits bear a star; ? = inconclusive; · = no result given; [ ] = another dose, or the depositor's remark. Unless noted, calls come from the whole dose curve; as a rule, active = well fitted curve in the direction sought with a large enough effect; inconclusive = small, poorly fitted or top-dose-only effect, or another doubt; inactive = no such curve, though single readings can be large; an effect the other way counts as inactive or inconclusive. Unless noted, % is set by controls: 0 for no effect and ±100 for the full control effect; potency is the fitted concentration of half-maximal effect.

SMILES | Lamin A splicing | KinaseGlo FLuc | GAA inhib | GAA spleen mod | N370S GC | GAA glycogen mod
Oc1ccc(-c2csc(-c3cccnc3)n2)cc1O | · | · | · | 7% | -20% | 7.1µM*
CC1CCC/C(=C\Nc2ccc(O)cc2)C1=O (stereo unspecified) | 0% | -10% | -9% | 0% | -23% | 14µM*
CCCc1ccc(C(=O)NNc2cccc(C)c2)cc1 | · | · | · | -4% | 26% | 16µM*
COc1ccc(C(=O)Nc2ccccc2C(N)=O)cc1 | -10% | ? | -5% | -4% | 4% | 4%
COc1ccc2nc(NNC(=O)COc3ccccc3)sc2c1 | · | -1% | -1% | 2% | 22% | 5µM*
Oc1ccc(/C=N/N2CCCCC2)c(O)c1 | · | · | · | · | -19% | 11µM*
CC1CCCC(NC(=O)c2ccncc2)C1C (stereo unspecified) | · | · | · | · | -3% | 13%[76.3 µM]
O=C(COc1cccc2cccnc12)N/N=C/c1ccccc1O | · | · | · | 2% | 17% | 3%
O=C(O)/C=C/C(=O)Nc1ccc(O)cc1 | ? | · | -1% | 2% | ? | 32µM*
Fc1ccc(-c2nc3n(n2)Cc2ccccc2-3)cc1 | -15% | 11µM* | -13% | -2% | -27% | 4%
C/C(=N/NC(=O)c1ccccn1)c1ccco1 | 15% | 7.1µM* | 1% | -16% | 1% | ?
COc1cc(O)c(CC=C(C)C)c(O)c1C(=O)CCc1ccc(O)cc1 | · | · | · | -7% | 1% | -22%
O=C1CC(Nc2ccc(N3CCOCC3)cc2)C(=O)N1Cc1ccccc1 (stereo unspecified) | -9% | 0% | -5% | 0% | -8% | 13µM*
C/C(O)=C\c1nc2ccccc2oc1=O | ? | -7% | -5% | -1% | -10% | 10µM*
CC(=O)Nc1ccc2c(c1)OCO2 | -11%[46 µM] | 1% | -2% | 10% | -8% | -14%
CCCCNC(=O)CCCN1C(=O)CCn2nc(-c3cccn3C)cc21 | -18%[46 µM] | · | · | · | · | ·
COCCn1c(C)cc(C2=NNC(=NC3CC3)SC2)c1C | · | 7.1µM* | -2% | -2% | -15% | -14%
COc1ccccc1N1C(=O)c2ccccc2NC1c1ccncc1 (stereo unspecified) | 0% | 2% | -9% | -14% | 2% | -1%
Cc1ccccc1Nc1c(-c2ccccc2O)nc2sccn12 | · | · | · | · | · | 11µM*
O=C(O)c1cccc(-c2ccc(/C=N/Nc3nn[nH]n3)o2)c1 | -10%[46 µM] | -8% | -8% | -8% | -2% | 1.8µM*
O=C(NNC(=S)NCCc1ccccc1)c1ccc(Br)s1 | ? | 4% | -2% | 9% | 16% | 35µM*
CC(=O)Nc1cc2ccccc2oc1=O | ? | 8% | -10% | 0% | -11% | 5%
Cc1c(/C=C/C(=O)c2ccccc2)cnn1C | -6% | ? | -4% | -8% | -13% | 12%
Cc1ccc(C(=O)NC(=S)NNC(=O)CC#N)cc1 | 3%[46 µM] | 0% | ? | 7% | -2% | 11µM*
Cc1cccc(NNC(=O)C(=O)NNc2cccc(C)c2)c1 | · | · | · | 9% | 16% | ?
SMILES | Lamin A splicing | KinaseGlo FLuc | GAA inhib | GAA spleen mod | N370S GC | GAA glycogen mod
Cc1ccn2c(NCc3ccc4c(c3)OCO4)c(-c3ccc(O)cc3)nc2c1 | -4% | -3% | 0% | -4% | 13µM* | -8%
Cc1c(N=Cc2ccccn2)c(=O)n(-c2ccccc2)n1C | -8% | -2% | -6% | -12% | 5% | 13µM*
CC1CCCC(NC(=O)Nc2cccs2)C1C (stereo unspecified) | -5% | 18% | -22% | -8% | 9% | 14µM*
COc1cc(/C=C/c2cc(C(=O)O)c3ccccc3n2)cc(OC)c1O | ? | -3% | -5% | -14% | -4% | 14µM*
CCCCC[C@]12Cc3ccccc3C(O1)c1c(cc(C)oc1=O)O2 | · | · | · | · | -5%[12.8 µM] | 16%[15.3 µM]
Cc1ccccc1C(=O)NNc1ccc(-c2csnn2)cc1 | · | · | -2% | 6% | -26% | 16µM*
Brc1ccc(-c2nc(N/N=C/c3cccnc3)c3ccccc3n2)cc1 | ? | 7.1µM* | -5% | 2% | -5% | -5%
C#CCOCCOCCOCCNc1nc(N2CCOCC2)nc(N2CCN(C(=O)[C@H]([C@@H](C)CC)n3cc(CCCN=C(N)N)nn3)CC2)n1 | 5% | -9% | 6% | -7% | 4% | 3%
Nc1nc(-c2cccs2)c(NC(=O)c2ccccc2)s1 | 3% | -6% | -5% | 9% | -14% | 20µM*
CCN(CC)c1ccc(NC(=O)c2ccco2)cc1 | -1% | 4% | -13% | 0% | -20% | -4%
CCOC(=O)c1cc(S(=O)(=O)Nc2ccc(Br)c(C)c2)[nH]n1 | 17%[46 µM] | · | · | · | · | ·
NC(=O)N/N=C/c1coc2ccc(O)cc2c1=O | · | · | -26% | 3% | -4% | 16µM*
CCOC(=O)c1c(C)[nH]c2cc(Br)c(O)cc12 | 13% | -3% | 6% | 2% | 2% | 3%
Fc1ccc(NC(=S)Nc2ccc(Br)cc2)cc1 | ? | -2% | -3% | -2% | -1% | -16%
Cc1ccc(Nc2ccc(N)cc2S(=O)(=O)O)cc1 | · | · | -7% | -3% | -1% | ?
COc1cc(/C=N\Nc2nc3ccccc3[nH]2)cc(OC)c1OC | -14% | -20% | 0% | 5% | -2% | 16µM*
CCN(CC)c1ccc(NS(=O)(=O)c2cc3[nH]c(=O)c(=O)[nH]c3cc2C)c(C)c1 | -3%[46 µM] | · | · | · | · | ?
Cc1ccc(NS(=O)(=O)c2ccc(N3CCN(c4ccc(O)cc4)CC3)c([N+](=O)[O-])c2)c(C)c1 | ? | 1% | -4% | 1% | 14µM* | ?
COC(=O)C1=C(C(=O)OC)[C@@H]2Nc3ccccc3[C@@]23C[C@@H](C(=O)OC)N(S(=O)(=O)c2ccc(C#N)cc2)C3=N1 | 4%[9.22 µM] | -9%[7.66 µM] | · | 6%[17.4 µM] | -2%[12.8 µM] | ·
Cc1cc(C)c(S(=O)(=O)/N=C2\C=CC(=O)C(Cl)=C2)c(C)c1 | 7% | -1% | ? | -2% | -1% | 12µM*
C=CCNC(=S)Nc1ccc(N(C)C)cc1 | · | · | -5% | -2% | 1% | 3.1µM*
O=C(Nc1ccc(N2CCCC2=O)cc1)c1cccc(F)c1 | 18% | 7.9µM* | -7% | 2% | 5% | -13%
Cc1cc(C)nc(SCC(=O)Nc2ccc(S(=O)(=O)Nc3ncccn3)cc2)n1 | · | -2% | 8% | -6% | 13% | 3.5µM*
Oc1ccccc1N1CCN(c2ncccn2)CC1 | -10% | -1% | 0% | -2% | 4% | 7.9µM*
COc1ccc(C(=O)Nc2ccccc2C(=O)N/N=C/c2cccc3ccccc23)cc1 | 11% | 5µM* | -7% | 1% | -4%[12.8 µM] | -6%
C#CCOCCOCCOCCNc1nc(N2CCN(C(=O)CCCCCCCCCCNC(=O)[C@H](CCCCN)n3cc(C[C@@H](C)CC)nn3)CC2)nc(N2CCN(C(=O)CCCCCCCCCCNC(=O)[C@@H]([C@H](C)O)n3cc(C)nn3)CC2)n1 | · | · | · | · | 11µM* | ·
O=C(/C=C/Nc1ccc(Br)cc1F)c1ccco1 | -2%[46 µM] | 13µM* | -12% | 1% | -2% | 21%
